# Laboratory results from PubChem BioAssay (Tox21).
# Records with an inconclusive call do not appear. A number with no mark means an inactive call. Calls of active or inactive are those of the source. Calls follow the shape of the dose curve; as a rule, active = well fitted cell-killing curve with a large enough effect in the repeat runs; inconclusive = weak or mixed curves; inactive = flat fitted curve, though single readings scatter.
# Experiment: qHTS assay to identify small molecule antagonists of the estrogen related receptor (ERR) signaling pathway - cell viability counter screen (AID 1224818)
# Settings: ERR reporter cell line viability counter screen; series mostly up to 46.1 µM; viability change, negative = cytotoxic: at the top concentration
# Text: National Center for Advancing Translational Sciences [NCATS]
# NIH Chemical Genomics Center [NCGC]
# U.S. Environmental Protection Agency [EPA]
# National Institutes of Environmental Health Sciences [NIEHS]
# National Toxicology Program [NTP]
# U.S. Food and Drug Administration [FDA]
# Estrogen related receptors (ERRs), the first orphan nuclear receptors discovered, play an important role in the control of cellular energy metabolism. ERRs are required for high-energy production in response to the environmental challenges. ERR-alpha was also identified as an adverse marker for breast cancer progression; ERR-alpha-positive tumors have a poor prognosis. To screen and to identify environmental compounds that perturb the ERR signaling pathways could provide valuable information for potential therapeutic or preventive measures in the treatment of metabolic disease. To differentiate true ERR antagonists or agonist from cytotoxic substances, the assay is multiplexed with cell viability assay.
# Tox21 Assay Protocol Summary:
# The ERR cells were dispensed at 2,000 cells/5 ul/well in 1536-well white plates using a Multidrop dispenser. After the assay plates were incubated at a 37 C/5% CO2 incubator for 6 hours, 23 nL of compounds dissolved in DMSO, positive and negative controls or DMSO only was transferred to the assay plate by a pin tool. The plates were incubated at 37 C for 17.5 hours. 1 ul/well of CellTiter-Fluor reagent was added into the assay plates using a Flying Reagent Dispenser. After 30 min incubation at 37 C/5% CO2, the fluorescence intensity in the plates was measured using a ViewLux plate reader.
# % is scaled to controls: 0 for no effect and ±100 for the full control effect; potency is read from the fitted curve at half-maximal effect.
SMILES,"viability change, negative = cytotoxic",Potency
COC(=O)[C@H]1[C@H]2C[C@@H]3c4[nH]c5cc(OC)ccc5c4CCN3C[C@H]2C[C@@H](OC(=O)c2cc(OC)c(OC)c(OC)c2)[C@@H]1OC,-5.04%,
Cc1scc2c1N(C(=O)CN1CCN(C)CC1)c1ccccc1NC2=O,-0.775%,
c1ccc2c(c1)CCCC2C1=NCCN1 (stereo not given),-6.57%,
CCn1cc(C(=O)O)c(=O)c2cc(F)c(N3CCNC(C)C3)c(F)c21 (stereo not given),-6.89%,
O=C1CC2(CCCC2)CC(=O)N1CCCCN1CCN(c2ncccn2)CC1,10.3%,
COc1nc(C)nc(Cl)c1NC1=NCCN1,7.54%,
NC(N)=NC(=O)Cc1c(Cl)cccc1Cl,-8.27%,
NCCCCCC(=O)O,0.105%,
[Cl][In]([Cl])[Cl],-4.54% [at 92.2 µM],
CC(=O)N[C@@H](CS)C(=O)O,0.304%,
NNCCc1ccccc1,6.78%,
O=C(O)CP(=O)(O)O,9.48%,
c1cnc2cc3c(cc2n1)C1CNCC3C1,16.7%,
NCCO,1.72% [at 92.2 µM],
CNC1(C)C2CCC(C2)C1(C)C (stereo not given),1.2%,
CC(C(O)c1ccc(O)cc1)N1CCC(Cc2ccccc2)CC1 (stereo not given),1.25%,
C1COC(NC(C2CC2)C2CC2)=N1,-1.3%,
NC(=Nc1ccccc1)Nc1ccccc1,0.356% [at 92.2 µM],

SMILES,"viability change, negative = cytotoxic",Potency
CC(=O)OCC1=C(C(=O)O)N2C(=O)[C@@H](NC(=O)Cc3cccs3)[C@H]2SC1,15.9%,
CC(C)C(=O)c1c(C(C)C)nn2ccccc12,3.48%,
CC1COc2c(N3CCN(C)CC3)c(F)cc3c(=O)c(C(=O)O)cn1c23 (stereo not given),0.0332%,
NC(N)=Nc1nc(CSCC/C(N)=N/S(N)(=O)=O)cs1,7.28%,
CCCNC(C)C(=O)Nc1ccccc1C (stereo not given),7.67%,
Cc1c(O)cccc1C(=O)N[C@@H](CSc1ccccc1)[C@H](O)CN1C[C@H]2CCCC[C@H]2C[C@H]1C(=O)NC(C)(C)C,,10.6 µM (active)
COc1ccc(CCN(C)CCCC(C#N)(c2ccc(OC)c(OC)c2)C(C)C)cc1OC (stereo not given),-16.2%,
NC12CC3CC(CC(C3)C1)C2,12.8%,
CCN1CCCC1CNC(=O)c1cc(S(=O)(=O)CC)c(N)cc1OC (stereo not given),7.92%,
Cc1ccc(-c2cc(C(F)(F)F)nn2-c2ccc(S(N)(=O)=O)cc2)cc1,-10.8%,
N[C@@H]1CONC1=O,2.58%,
CC(N)=O,8.94%,
CC(C)(C)NCC(O)c1cc(O)cc(O)c1 (stereo not given),14.9%,
Clc1ccc2c(c1)C(N1CCNCC1)=Nc1ccccc1O2,-13.8%,
O=C1NCC2(CCN(CCc3ccccc3)CC2)O1,12.8%,
NC(Cc1ccc(Cl)cc1)C(=O)O (stereo not given),13.2%,
CNCCC(Oc1ccc(C(F)(F)F)cc1)c1ccccc1 (stereo not given),0.977%,
